{"source": "PubChem BioAssay", "note": "Unmarked numbers belong to inactive results. Activity calls are given as the source filed them. Cut-off read from the data, not from the text of the source, unless noted: active = inhibition above about 42%; inactive = the rest."}
{"tested_on": "not listed separately", "experiment": "StAR promoter reporter inhibitors, counter-screen for LRH-1 inverse agonist project, cell-based, luminescence, high throughput (AID 651611; in the data active = inhibition above about 28%)", "settings": "StAR promoter luciferase reporter counterscreen, at 3.6 µM, stronger effect = higher value"}
{"smiles": "Cc1c(C)c2ccc(OCC(=O)N3CCN(C(=O)C4COc5ccccc5O4)CC3)cc2oc1=O", "note": "(stereo not given)", "inhibition": "14.4%"}
{"smiles": "Cc1ccc(C)c(NC(=O)CSc2nnc(-c3ccccc3)n2N)c1", "inhibition": "-26.9%"}
{"smiles": "CC[C@H](CO)Nc1nc(Nc2cccc(Cl)c2)c2ncn(C(C)C)c2n1", "inhibition": "26%"}
{"smiles": "NC(=S)N/N=C/c1ccc(-n2nncc2-c2ccc(Cl)cc2)cc1", "inhibition": "12%"}
{"smiles": "COC(=O)CC1(C(=O)OC)Oc2ccc(Br)cc2C(=O)N1c1cc(Cl)c(Cl)cc1Cl", "note": "(stereo not given)", "inhibition": "12.1%"}
{"smiles": "CCCC(=O)Nc1sc2c(c1C(=O)Nc1ccccn1)CCCC2", "inhibition": "-1.01%"}
{"smiles": "Cc1c(Cl)cccc1NC(=O)CSc1sc2c(O)cc(=O)[nH]c2c1C#N", "inhibition": "-3.35%"}
{"smiles": "COc1ccc(-c2ccc(C(=O)NCc3ccncc3)c3occc23)c(C)c1", "inhibition": "29.2% (active)"}
{"smiles": "CCc1ccc2oc(C(=O)NCc3ccncc3)c(C)c2c1", "inhibition": "-4.67%"}
{"smiles": "O=[N+]([O-])c1cnccc1Nc1ccc(Cl)cc1", "inhibition": "15.6%"}
{"smiles": "O=C(Nc1cc(C(F)(F)F)cc(C(F)(F)F)c1)O[C@@H]1c2ccccc2[C@@H]2Cc3csc[n+]3[C@H]12", "inhibition": "15.6%"}
{"smiles": "O=C(c1ccccc1)N(NC(=O)C(O)(c1ccccc1)c1ccccc1)c1cccc(F)c1", "inhibition": "-4.21%"}
{"smiles": "Clc1ccccc1-c1nnc2sc(-c3ccncc3)nn12", "inhibition": "15.3%"}
{"smiles": "Cc1ccc[n+](CC(=O)Nc2ccc([N+](=O)[O-])cc2)c1", "inhibition": "12.6%"}
{"smiles": "Oc1ccccc1-c1nc(NCC2CCCO2)c2ccccc2n1", "note": "(stereo not given)", "inhibition": "26.3%"}
{"smiles": "O=C(CN(Cc1ccccc1)C(=O)CCl)c1cccc(Br)c1", "inhibition": "19%"}
{"smiles": "O=C(NCc1cccnc1)c1cccc2c1C(=O)N(C1CCCCC1)C2", "inhibition": "12.8%"}
{"smiles": "O=C(Nc1ccc(Cc2ccncc2)cc1)c1cc(F)c(F)cc1Cl", "inhibition": "-0.62%"}
{"smiles": "COc1ccc(C2=CC(=O)CC(C)(C)C2)cc1OC", "inhibition": "-7.16%"}
{"smiles": "CCn1c2ccccc2c2cc(/C=N/n3cnnc3)ccc21", "inhibition": "-4.6%"}
{"smiles": "O=C(Cc1c(F)cccc1Cl)Nc1ccncc1", "inhibition": "3.12%"}
{"smiles": "COc1ccccc1NC(=O)c1ccc(NC(=O)COC(=O)C(C)C)cc1", "inhibition": "12.5%"}
{"smiles": "Cc1ccc(NC(=O)CSc2sc3c(O)cc(=O)[nH]c3c2C#N)c(F)c1", "inhibition": "7.65%"}
{"smiles": "O=C1C(Cl)=C(N2CCOCC2)C(=O)N1c1ccc(Br)cc1", "inhibition": "12.1%"}
{"smiles": "Cc1ccc2c(c1)Oc1ccc(NC(=O)CCl)cc1C(=O)N2", "inhibition": "61.7% (active)"}
{"smiles": "Cc1cccc(NC(=O)CSc2nnc([C@@H]3CCCN3C(=O)OC(C)(C)C)o2)c1C", "inhibition": "33.4% (active)"}
{"smiles": "CCc1cc(=O)oc2c(C)c(OCC(=O)NCCCN3CCOCC3)ccc12", "inhibition": "3.94%"}
{"smiles": "O=C1C(=C(I)I)c2ccccc2-c2ccccc21", "inhibition": "2.21%"}
{"smiles": "CS(=O)(=O)N1CCCC(c2nc(-c3ccc(S(=O)(=O)NCc4ccccc4)cc3)no2)C1", "note": "(stereo not given)", "inhibition": "-1.45%"}
{"smiles": "Cc1ccc(Cl)cc1N1CCN(C(=O)C(C)n2ncn3cccc3c2=O)CC1", "note": "(stereo not given)", "inhibition": "7.03%"}
{"smiles": "Cc1sc2ncnc(NCCc3ccc(S(N)(=O)=O)cc3)c2c1C", "inhibition": "14.7%"}
{"smiles": "CCOC(=O)N1CCc2cc(OC)c(OC)c3c2c1cc1cc(OC)c(OC)cc13", "inhibition": "60.1% (active)"}
{"smiles": "S=C1Cc2ccccc2N1", "inhibition": "56% (active)"}
{"smiles": "CCC1(C)OC(=O)N2CCc3c(C)[nH]c4c(C)ccc(c34)C21C", "note": "(stereo not given)", "inhibition": "8.96%"}
{"smiles": "COc1ccccc1Cc1c(-c2ccc(OC)c(OC)c2)nc2c3ccccc3ccn12", "inhibition": "8.86%"}
{"smiles": "O=[N+]([O-])c1ccc(N2CCCC2)nc1N1CCCC1", "inhibition": "11.1%"}
{"smiles": "O=C(Nc1cc(Cl)ccc1-n1cncn1)c1ccc([N+](=O)[O-])s1", "inhibition": "23.2%"}
{"smiles": "Oc1ccc2ccccc2c1C=NCc1ccccc1", "inhibition": "22.8%"}
{"smiles": "O=C(CN1C(=O)NC2(CCCC2)C1=O)NCCc1ccc(F)cc1", "inhibition": "15.3%"}
{"smiles": "Cc1onc(NC(=O)c2ccc([N+](=O)[O-])o2)c1Br", "inhibition": "4.26%"}
{"biological_target": "Nuclear receptor subfamily 5 group A member 2 (Homo sapiens) (UniProt O00482)", "sequence (O00482 whole entry, looked up)": "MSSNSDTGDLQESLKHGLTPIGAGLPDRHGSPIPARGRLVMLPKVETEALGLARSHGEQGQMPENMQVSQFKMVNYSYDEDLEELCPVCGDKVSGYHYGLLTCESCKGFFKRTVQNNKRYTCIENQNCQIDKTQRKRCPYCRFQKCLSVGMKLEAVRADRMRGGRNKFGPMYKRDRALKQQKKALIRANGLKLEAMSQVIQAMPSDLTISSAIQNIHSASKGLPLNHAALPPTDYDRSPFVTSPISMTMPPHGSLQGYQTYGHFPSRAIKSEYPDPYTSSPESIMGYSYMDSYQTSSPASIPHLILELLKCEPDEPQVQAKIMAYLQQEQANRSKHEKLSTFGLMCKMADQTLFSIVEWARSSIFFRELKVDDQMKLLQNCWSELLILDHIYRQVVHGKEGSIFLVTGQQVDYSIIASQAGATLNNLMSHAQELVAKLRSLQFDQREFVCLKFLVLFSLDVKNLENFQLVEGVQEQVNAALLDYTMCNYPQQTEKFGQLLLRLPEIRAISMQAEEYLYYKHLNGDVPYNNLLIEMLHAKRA", "experiment": "LRH-1 (NR5A2) inverse agonists, retest, confirmation, cell-based, luminescence (AID 651613);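 note: HEK293T cells co-transfected with LRH-1 and StAR promoter luciferase reporter; 0% = vehicle wells and 100% = parental cells lacking receptor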", "settings": "cell-based LRH-1 luciferase reporter, inverse agonism; at 3.6 µM; stronger effect = higher value"}
{"smiles": "Cc1c(C)c2ccc(OCC(=O)N3CCN(C(=O)C4COc5ccccc5O4)CC3)cc2oc1=O", "note": "(stereo not given)", "inhibition": "60.4% (active)"}
{"smiles": "Cc1ccc(C)c(NC(=O)CSc2nnc(-c3ccccc3)n2N)c1", "inhibition": "53% (active)"}
{"smiles": "CC[C@H](CO)Nc1nc(Nc2cccc(Cl)c2)c2ncn(C(C)C)c2n1", "inhibition": "49.3% (active)"}
{"smiles": "NC(=S)N/N=C/c1ccc(-n2nncc2-c2ccc(Cl)cc2)cc1", "inhibition": "51.6% (active)"}
{"smiles": "COC(=O)CC1(C(=O)OC)Oc2ccc(Br)cc2C(=O)N1c1cc(Cl)c(Cl)cc1Cl", "note": "(stereo not given)", "inhibition": "58.5% (active)"}
{"smiles": "CCCC(=O)Nc1sc2c(c1C(=O)Nc1ccccn1)CCCC2", "inhibition": "47.1% (active)"}
{"smiles": "Cc1c(Cl)cccc1NC(=O)CSc1sc2c(O)cc(=O)[nH]c2c1C#N", "inhibition": "25.5%"}
{"smiles": "COc1ccc(-c2ccc(C(=O)NCc3ccncc3)c3occc23)c(C)c1", "inhibition": "69.7% (active)"}
{"smiles": "CCc1ccc2oc(C(=O)NCc3ccncc3)c(C)c2c1", "inhibition": "53.2% (active)"}
{"smiles": "O=[N+]([O-])c1cnccc1Nc1ccc(Cl)cc1", "inhibition": "64.1% (active)"}
{"smiles": "O=C(Nc1cc(C(F)(F)F)cc(C(F)(F)F)c1)O[C@@H]1c2ccccc2[C@@H]2Cc3csc[n+]3[C@H]12", "inhibition": "60% (active)"}
{"smiles": "O=C(c1ccccc1)N(NC(=O)C(O)(c1ccccc1)c1ccccc1)c1cccc(F)c1", "inhibition": "61.5% (active)"}
{"smiles": "Clc1ccccc1-c1nnc2sc(-c3ccncc3)nn12", "inhibition": "52.6% (active)"}
{"smiles": "Cc1ccc[n+](CC(=O)Nc2ccc([N+](=O)[O-])cc2)c1", "inhibition": "63.1% (active)"}
{"smiles": "Oc1ccccc1-c1nc(NCC2CCCO2)c2ccccc2n1", "note": "(stereo not given)", "inhibition": "66.2% (active)"}
{"smiles": "O=C(CN(Cc1ccccc1)C(=O)CCl)c1cccc(Br)c1", "inhibition": "55.7% (active)"}
{"smiles": "O=C(NCc1cccnc1)c1cccc2c1C(=O)N(C1CCCCC1)C2", "inhibition": "48.5% (active)"}
{"smiles": "O=C(Nc1ccc(Cc2ccncc2)cc1)c1cc(F)c(F)cc1Cl", "inhibition": "44.2% (active)"}
{"smiles": "COc1ccc(C2=CC(=O)CC(C)(C)C2)cc1OC", "inhibition": "59.1% (active)"}
{"smiles": "CCn1c2ccccc2c2cc(/C=N/n3cnnc3)ccc21", "inhibition": "30.4%"}
{"smiles": "O=C(Cc1c(F)cccc1Cl)Nc1ccncc1", "inhibition": "45% (active)"}
{"smiles": "COc1ccccc1NC(=O)c1ccc(NC(=O)COC(=O)C(C)C)cc1", "inhibition": "62.7% (active)"}
{"smiles": "Cc1ccc(NC(=O)CSc2sc3c(O)cc(=O)[nH]c3c2C#N)c(F)c1", "inhibition": "57.1% (active)"}
{"smiles": "O=C1C(Cl)=C(N2CCOCC2)C(=O)N1c1ccc(Br)cc1", "inhibition": "53.2% (active)"}
{"smiles": "Cc1ccc2c(c1)Oc1ccc(NC(=O)CCl)cc1C(=O)N2", "inhibition": "68.3% (active)"}
{"smiles": "Cc1cccc(NC(=O)CSc2nnc([C@@H]3CCCN3C(=O)OC(C)(C)C)o2)c1C", "inhibition": "66.2% (active)"}
{"smiles": "CCc1cc(=O)oc2c(C)c(OCC(=O)NCCCN3CCOCC3)ccc12", "inhibition": "48.7% (active)"}
{"smiles": "O=C1C(=C(I)I)c2ccccc2-c2ccccc21", "inhibition": "10.4%"}
{"smiles": "CS(=O)(=O)N1CCCC(c2nc(-c3ccc(S(=O)(=O)NCc4ccccc4)cc3)no2)C1", "note": "(stereo not given)", "inhibition": "54.5% (active)"}
{"smiles": "Cc1ccc(Cl)cc1N1CCN(C(=O)C(C)n2ncn3cccc3c2=O)CC1", "note": "(stereo not given)", "inhibition": "35.4%"}
{"smiles": "Cc1sc2ncnc(NCCc3ccc(S(N)(=O)=O)cc3)c2c1C", "inhibition": "53% (active)"}
{"smiles": "CCOC(=O)N1CCc2cc(OC)c(OC)c3c2c1cc1cc(OC)c(OC)cc13", "inhibition": "70.3% (active)"}
{"smiles": "S=C1Cc2ccccc2N1", "inhibition": "85.9% (active)"}
{"smiles": "CCC1(C)OC(=O)N2CCc3c(C)[nH]c4c(C)ccc(c34)C21C", "note": "(stereo not given)", "inhibition": "41.6% (active)"}
{"smiles": "COc1ccccc1Cc1c(-c2ccc(OC)c(OC)c2)nc2c3ccccc3ccn12", "inhibition": "40.2%"}
{"smiles": "O=[N+]([O-])c1ccc(N2CCCC2)nc1N1CCCC1", "inhibition": "59.7% (active)"}
{"smiles": "O=C(Nc1cc(Cl)ccc1-n1cncn1)c1ccc([N+](=O)[O-])s1", "inhibition": "68.4% (active)"}
{"smiles": "Oc1ccc2ccccc2c1C=NCc1ccccc1", "inhibition": "15.3%"}
{"smiles": "O=C(CN1C(=O)NC2(CCCC2)C1=O)NCCc1ccc(F)cc1", "inhibition": "44.2% (active)"}
{"smiles": "Cc1onc(NC(=O)c2ccc([N+](=O)[O-])o2)c1Br", "inhibition": "64.9% (active)"}
